# Laboratory results taken from PubChem BioAssay AID1345085 (National Center for Advancing Translational Sciences (NCATS), 2018).
# Records with an inconclusive call do not appear. A number with no mark means an inactive call. The source made the active and inactive calls. Calls come from the whole dose curve; as a rule, active = well fitted cell-killing curve with a large enough effect; inconclusive = small, poorly fitted or top-dose-only effect, or effect the other way; inactive = no such curve, though single readings can be large or run the other way.
# System: CASKI
# Assay: Confirmatory qHTS for gynecologic anti-cancer compounds from libraries of approved drugs and bioactive compounds; note: nearly all actives have a fitted effect of over 55% in size
# Settings: gynecologic cancer cell panel viability, ATPlite luminescence, 48 h; series mostly up to 57.6 µM; activity change, negative = viability loss: at the top concentration
# Summary of the method: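 Seeding 1,000 cells per well preceded overnight (16 h) attachment, after which 48 h drug treatment across 57.5 uM–0.977 nM (11 points) was applied. Remaining cellular ATP, detected by ATPlite luminescence, defined IC50.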
# % is set by controls: 0 for no effect and ±100 for the full control effect; potency is the fitted concentration of half-maximal effect.
Structure (SMILES),"activity change, negative = viability loss",Potency
CN(C)c1ccc(-c2nc3ncc(Cl)c(N4CCN(CC(=O)Nc5nccs5)CC4)c3[nH]2)cc1,-25.2% [at 19.5 µM],
CO[C@@]12[C@H](COC(N)=O)C3=C(C(=O)C(C)=C(N)C3=O)N1C[C@@H]1N[C@@H]12,5.69%,
COc1cc(N2CCC(N3CCN(C)CC3)CC2)ccc1Nc1ncc(Cl)c(Nc2ccccc2S(=O)(=O)C(C)C)n1,,12.2 µM (active)
OCc1ccc(-c2ccc(-c3ccc(CO)s3)o2)s1,-4.01% [at 19.5 µM],
Cc1cncc2cccc(S(=O)(=O)N3CCCN(C(=O)CN)C[C@@H]3C)c12,-17.1%,
Cc1nc(NC(=O)N2CCCC2C(N)=O)sc1-c1ccnc(C(C)(C)C(F)(F)F)c1 (configuration not stated),,7.69 µM (active)
Fc1cc(-c2cccc3ncc(-c4cnn(C5CCNCC5)c4)nc23)cc(F)c1CN1CCOCC1,,34.3 µM (active)
COc1ccc2cc3[n+](cc2c1OC)CCc1cc2c(cc1-3)OCO2,,10.9 µM (active)
Nc1ccc(-c2ccc3ncc4ccc(=O)n(-c5cccc(C(F)(F)F)c5)c4c3c2)cn1,,1.93 µM (active)
C[C@@H](Oc1cc(-c2cnn(C3CCNCC3)c2)cnc1N)c1c(Cl)ccc(F)c1Cl,,24.3 µM (active)
COc1cc(N2CCC(N(C)C)CC2)ccc1Nc1ncc(Cl)c(Nc2ccccc2P(C)(C)=O)n1,,7.69 µM (active)
CNc1nc(Nc2ccc(C(=O)N3CCOCC3)cc2OC)ncc1Cl,-19.4%,
CN(C[C@@H]1COCCO1)S(=O)(=O)Nc1ccc2ccc3ncc(-c4cnn(C)c4)cc3c(=O)c2c1,-7.46%,
Cc1ccccc1C(OCCN(C)C)c1ccccc1 (configuration not stated),-8.95%,
O=C1N(c2ccccc2)c2ccccc2C1(Cc1ccncc1)Cc1ccncc1,8.36%,
Cc1nc(Nc2ncc(C(=O)Nc3c(C)cccc3Cl)s2)cc(N2CCN(CCO)CC2)n1,,0.109 µM (active)
Cc1nc(N)sc1-c1ccnc(Nc2ccc(N3CCOCC3)cc2)n1,,24.3 µM (active)
O=c1cc(CN2CCOCC2)occ1OCCCCCSc1ccnc2cc(C(F)(F)F)ccc12,,24.3 µM (active)
Cc1ccc(C(=O)N(CCCN)C(c2oc3cc(Cl)ccc3c(=O)c2Cc2ccccc2)C(C)C)cc1 (configuration not stated),,27.3 µM (active)
CCc1cccc(CC)c1NC(=O)N1Cc2[nH]nc(NC(=O)c3ccc(N4CCN(C)CC4)cc3)c2C1,,19.3 µM (active)
CN(c1nccc(=O)[nH]1)C1CCN(c2nc3ccccc3n2Cc2ccc(F)cc2)CC1,-4.26%,
CC(C)[C@@H](CS(=O)(=O)C(C)C)N1C(=O)[C@@](C)(CC(=O)O)C[C@H](c2cccc(Cl)c2)[C@H]1c1ccc(Cl)cc1,10.2%,
